The record followed here is PubChem BioAssay.

The source made the active and inactive calls.

Experiment [1] is described as follows: small molecules captured by biotinylated probe aFSTL3 – biochemical, small-molecule microarray, fluorescence 635/667, stem cell growth factor project, primary screen (AID 1064).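 Note: measures binding of the biotinylated anti-FSTL3 antibody to printed compounds.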 The note with it: higher = more signal.
Experiment [2] is described as follows: binders from COS7 lysate, DM2A8 probe, primary screen, torsin A project, cell lysate, small-molecule microarray, fluorescence 635/667 (AID 1065). The settings on record: higher = more signal, COS7 lysate expressing mutant human TOR1A.
A short description of experiment [3]: small molecules captured by biotinylated probe aFGF2 – biochemical, small-molecule microarray, fluorescence 635/667, stem cell growth factor project, primary screen (AID 1067).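 Note: measures binding of biotinylated aFGF2 protein to printed compounds on slides; z-score merges feature fluorescence and signal-to-noise across triplicate slides.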 The settings on record: higher = more signal.
Experiment [4] can be described thus: small molecules captured by biotinylated probe aFGF10 – biochemical, small-molecule microarray, fluorescence 635/667, stem cell growth factor project, primary screen (AID 1071).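 Note: score merges 667 nm spot intensity and signal to noise from triplicate slides.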 The note with it: higher = more signal.
The target of experiment [5] is Neurogenic locus notch homolog protein 2 (Homo sapiens) (UniProt Q04721). Description: small molecules binding Notch2 protein – biochemical, small-molecule microarray, 635 nm fluorescence, stem cell growth factors, primary screen (AID 1073). The settings on record: higher = more signal.
Sequence of Neurogenic locus notch homolog protein 2 (Homo sapiens) (Q04721 whole entry, looked up, canonical isoform): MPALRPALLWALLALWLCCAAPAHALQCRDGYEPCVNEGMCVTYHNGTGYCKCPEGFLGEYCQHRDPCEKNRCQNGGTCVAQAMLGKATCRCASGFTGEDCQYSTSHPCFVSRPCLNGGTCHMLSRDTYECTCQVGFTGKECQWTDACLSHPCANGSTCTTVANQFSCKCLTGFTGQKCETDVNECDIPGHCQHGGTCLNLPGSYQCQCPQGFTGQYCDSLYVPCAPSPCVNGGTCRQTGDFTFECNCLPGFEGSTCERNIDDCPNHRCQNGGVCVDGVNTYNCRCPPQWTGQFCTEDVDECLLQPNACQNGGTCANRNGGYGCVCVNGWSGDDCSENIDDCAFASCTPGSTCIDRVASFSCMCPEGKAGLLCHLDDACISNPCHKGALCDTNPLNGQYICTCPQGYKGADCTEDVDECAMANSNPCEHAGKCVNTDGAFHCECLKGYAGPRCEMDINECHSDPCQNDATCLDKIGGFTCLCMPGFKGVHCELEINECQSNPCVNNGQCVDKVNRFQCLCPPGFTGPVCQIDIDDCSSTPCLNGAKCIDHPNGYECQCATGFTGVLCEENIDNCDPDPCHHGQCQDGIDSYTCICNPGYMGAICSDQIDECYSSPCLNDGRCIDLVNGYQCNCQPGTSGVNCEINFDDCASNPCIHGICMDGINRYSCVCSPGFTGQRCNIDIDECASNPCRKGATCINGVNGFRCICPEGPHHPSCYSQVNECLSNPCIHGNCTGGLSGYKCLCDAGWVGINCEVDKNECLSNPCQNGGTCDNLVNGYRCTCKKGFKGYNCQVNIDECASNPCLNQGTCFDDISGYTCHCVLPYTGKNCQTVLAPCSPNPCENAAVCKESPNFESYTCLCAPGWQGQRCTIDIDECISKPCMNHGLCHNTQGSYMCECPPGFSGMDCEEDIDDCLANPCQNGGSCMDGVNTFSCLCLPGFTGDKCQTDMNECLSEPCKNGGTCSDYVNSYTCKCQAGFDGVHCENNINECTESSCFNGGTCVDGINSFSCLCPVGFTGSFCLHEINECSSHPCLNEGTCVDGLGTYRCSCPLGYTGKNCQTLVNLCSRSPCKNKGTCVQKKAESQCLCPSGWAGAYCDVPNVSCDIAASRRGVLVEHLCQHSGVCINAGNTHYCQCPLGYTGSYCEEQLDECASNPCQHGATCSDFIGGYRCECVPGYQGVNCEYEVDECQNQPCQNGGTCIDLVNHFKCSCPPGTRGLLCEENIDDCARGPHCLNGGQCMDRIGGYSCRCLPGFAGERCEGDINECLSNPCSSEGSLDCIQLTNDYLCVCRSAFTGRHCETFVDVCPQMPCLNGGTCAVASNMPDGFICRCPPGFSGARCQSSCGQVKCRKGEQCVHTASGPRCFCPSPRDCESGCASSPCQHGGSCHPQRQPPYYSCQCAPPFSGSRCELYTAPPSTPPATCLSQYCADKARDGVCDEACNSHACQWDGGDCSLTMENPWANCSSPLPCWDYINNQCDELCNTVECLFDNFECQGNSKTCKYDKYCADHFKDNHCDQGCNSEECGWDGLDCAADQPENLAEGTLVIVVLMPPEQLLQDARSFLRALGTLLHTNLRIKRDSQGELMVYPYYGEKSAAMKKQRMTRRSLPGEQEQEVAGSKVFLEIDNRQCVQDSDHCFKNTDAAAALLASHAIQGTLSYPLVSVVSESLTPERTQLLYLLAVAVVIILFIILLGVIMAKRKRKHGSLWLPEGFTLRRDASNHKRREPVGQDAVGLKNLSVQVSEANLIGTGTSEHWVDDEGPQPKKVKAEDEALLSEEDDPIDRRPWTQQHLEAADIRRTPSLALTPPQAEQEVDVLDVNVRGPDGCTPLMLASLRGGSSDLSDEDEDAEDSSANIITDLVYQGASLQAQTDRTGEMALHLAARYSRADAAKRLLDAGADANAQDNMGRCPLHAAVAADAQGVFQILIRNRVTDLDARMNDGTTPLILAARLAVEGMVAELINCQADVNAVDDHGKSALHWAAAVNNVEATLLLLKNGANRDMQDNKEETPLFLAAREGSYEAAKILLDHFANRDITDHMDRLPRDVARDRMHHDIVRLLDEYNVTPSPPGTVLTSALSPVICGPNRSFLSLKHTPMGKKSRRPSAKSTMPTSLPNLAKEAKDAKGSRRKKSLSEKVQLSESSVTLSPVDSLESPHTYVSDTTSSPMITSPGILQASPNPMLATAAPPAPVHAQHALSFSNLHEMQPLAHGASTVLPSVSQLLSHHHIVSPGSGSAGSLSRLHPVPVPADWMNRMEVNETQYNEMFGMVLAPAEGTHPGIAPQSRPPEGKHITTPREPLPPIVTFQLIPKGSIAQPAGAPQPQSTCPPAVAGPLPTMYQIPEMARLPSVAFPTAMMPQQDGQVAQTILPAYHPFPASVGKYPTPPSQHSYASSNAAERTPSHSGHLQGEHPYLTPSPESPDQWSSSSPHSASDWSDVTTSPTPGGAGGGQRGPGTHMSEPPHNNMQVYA
Experiment [6] has as its target Pro-neuregulin-1, membrane-bound isoform (Homo sapiens) (UniProt Q02297). The experiment is described as follows: small molecules binding neuregulin-1 protein – biochemical, small-molecule microarray, fluorescence 635/667, psychiatric disease protein project, primary screen (AID 1075).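 Note: score combines 667 nm spot fluorescence with signal to noise.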 The note with it: NRG1 binding, 635 nm fluorescence, higher = more signal.
In experiment [7] the test system is Neuregulin-1 EGF-like domain. Description: small molecules binding NRG1 EGF domain – biochemical, small-molecule microarray, 635 nm fluorescence, primary screen (AID 1081).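 Note: binding of the protein to compounds printed on small-molecule microarray slides.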 The settings on record: higher = more signal.
Experiment [8] in a line: FRG1 expression reporter modulators in myotubes – cell-based, C2C12 myotubes, firefly/Renilla luciferase, luminescence, FRG1 inhibition for FSHD, primary screen (AID 1084). The settings on record: FRG1 promoter luciferase, higher = more signal, called active from +8 up or from −8 down.
Experiment [9] in a line: small molecules captured by biotinylated probe aFST – biochemical, small-molecule microarray, fluorescence 635/667, stem cell growth factor project, primary screen (AID 1086).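 Note: score merges 667 nm fluorescence with signal-to-noise of each printed compound spot.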 The note with it: higher = more signal.
Experiment [10] in a line: binders of probe aHhip on microarray, primary screen, stem cell growth factor project, biochemical, small-molecule microarray, fluorescence 635/667 (AID 1087).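 Note: score merges spot fluorescence at 667nm with spot signal to noise ratio.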 The note with it: higher = more signal.
Experiment [11] relates to PRMT1 (protein arginine N-methyltransferase 1). The experiment is described as follows: small molecules binding arginine methyltransferase PRMT1 – biochemical, small-molecule microarray, 635 nm fluorescence, primary screen (AID 1088).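 Note: binding of Prmt1 protein to compounds spotted on small-molecule microarray slides.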 The note with it: higher = more signal.
A short description of experiment [12]: growth effects on S. cerevisiae YJM789 – YJM789 clinical isolate, OD600, 24 h, basal, primary screen (AID 1089).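 Note: growth of clinical yeast isolate S. cerevisiae YJM 789 seeded 1000 cells per well; test concentration not given here.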 The settings on record: higher = more signal, called active from +8 up or from −8 down.
Experiment [13] can be described thus: S. pombe growth modifiers, basal conditions – strain 972, OD600, 24 h, no modulator, primary screen (AID 1090).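 Note: basal condition with compound alone and no growth modifier present; test concentration not given here.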 The note with it: S. pombe 972 growth, higher = more signal, called active from +8 up or from −8 down.
Experiment [14] can be described thus: budding yeast growth modifiers under rapamycin – strain BY4716, OD600, 96 h, primary screen (AID 1091). Note: test concentration not given here. The settings on record: S. cerevisiae BY4716 + rapamycin, higher = more signal, called active from +8 up or from −8 down.
For experiment [15], the target named is Torsin-1A-interacting protein 2 (Homo sapiens) (UniProt Q8NFQ8). Description: small molecules binding lysate-expressed LULL1 – cell lysate, human LULL1 lysate, 635/667 nm fluorescence, primary screen (AID 1092).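 Note: score merges per-feature 667 nm fluorescence with signal-to-noise.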 The settings on record: small-molecule microarray, hLULL1 lysate binding, 635 nm fluorescence; higher = more signal.
The nature of experiment [16]: optical density change of DRC41 E. coli – strain DRC41, OD650, 24 h, E. coli filamentation project, primary screen (AID 1093).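 Note: MC1000 strain lacking acrAB efflux and sulA so SOS filamentation is blocked; test concentration not given here.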 The settings on record: E. coli DRC41 growth, higher = more signal, called active from +8 up or from −8 down.
Experiment [17] can be described thus: probe aLefty2 binding to arrayed compounds – biochemical, biotinylated probe, 635/667 nm fluorescence, primary screen (AID 1094).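 Note: score merges spot fluorescence near 667 nm with spot signal-to-noise ratio.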 The note with it: small-molecule microarray, higher = more signal.
The test system of experiment [18] is Noggin (protein binding on small-molecule microarray). The experiment is described as follows: small molecules binding Noggin protein – biochemical, 635/667 nm fluorescence, primary screen (AID 1095).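 Note: score merges 667 nm feature fluorescence with signal to noise over triplicate slides.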 The settings on record: 635 nm fluorescence, higher = more signal.
Experiment [19] addresses Neurogenic locus notch homolog protein 3 (Homo sapiens) (UniProt Q9UM47). The experiment is described as follows: small molecules binding NOTCH3 protein – biochemical, 635/667 nm fluorescence, primary screen (AID 1096). The note with it: small-molecule microarray, 635 nm fluorescence, higher = more signal.
Experiment [20] can be described thus: probe aEGFR binding to arrayed compounds – biochemical, biotinylated probe, 635/667 nm fluorescence, primary screen (AID 1097).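 Note: probe is a biotinylated anti-EGFR antibody binding compounds printed on slides; score combines fluorescence near 667 nm and signal to noise of each spot.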 The settings on record: small-molecule microarray, higher = more signal.

Sequence of Neurogenic locus notch homolog protein 3 (Homo sapiens) (Q9UM47 whole entry, looked up): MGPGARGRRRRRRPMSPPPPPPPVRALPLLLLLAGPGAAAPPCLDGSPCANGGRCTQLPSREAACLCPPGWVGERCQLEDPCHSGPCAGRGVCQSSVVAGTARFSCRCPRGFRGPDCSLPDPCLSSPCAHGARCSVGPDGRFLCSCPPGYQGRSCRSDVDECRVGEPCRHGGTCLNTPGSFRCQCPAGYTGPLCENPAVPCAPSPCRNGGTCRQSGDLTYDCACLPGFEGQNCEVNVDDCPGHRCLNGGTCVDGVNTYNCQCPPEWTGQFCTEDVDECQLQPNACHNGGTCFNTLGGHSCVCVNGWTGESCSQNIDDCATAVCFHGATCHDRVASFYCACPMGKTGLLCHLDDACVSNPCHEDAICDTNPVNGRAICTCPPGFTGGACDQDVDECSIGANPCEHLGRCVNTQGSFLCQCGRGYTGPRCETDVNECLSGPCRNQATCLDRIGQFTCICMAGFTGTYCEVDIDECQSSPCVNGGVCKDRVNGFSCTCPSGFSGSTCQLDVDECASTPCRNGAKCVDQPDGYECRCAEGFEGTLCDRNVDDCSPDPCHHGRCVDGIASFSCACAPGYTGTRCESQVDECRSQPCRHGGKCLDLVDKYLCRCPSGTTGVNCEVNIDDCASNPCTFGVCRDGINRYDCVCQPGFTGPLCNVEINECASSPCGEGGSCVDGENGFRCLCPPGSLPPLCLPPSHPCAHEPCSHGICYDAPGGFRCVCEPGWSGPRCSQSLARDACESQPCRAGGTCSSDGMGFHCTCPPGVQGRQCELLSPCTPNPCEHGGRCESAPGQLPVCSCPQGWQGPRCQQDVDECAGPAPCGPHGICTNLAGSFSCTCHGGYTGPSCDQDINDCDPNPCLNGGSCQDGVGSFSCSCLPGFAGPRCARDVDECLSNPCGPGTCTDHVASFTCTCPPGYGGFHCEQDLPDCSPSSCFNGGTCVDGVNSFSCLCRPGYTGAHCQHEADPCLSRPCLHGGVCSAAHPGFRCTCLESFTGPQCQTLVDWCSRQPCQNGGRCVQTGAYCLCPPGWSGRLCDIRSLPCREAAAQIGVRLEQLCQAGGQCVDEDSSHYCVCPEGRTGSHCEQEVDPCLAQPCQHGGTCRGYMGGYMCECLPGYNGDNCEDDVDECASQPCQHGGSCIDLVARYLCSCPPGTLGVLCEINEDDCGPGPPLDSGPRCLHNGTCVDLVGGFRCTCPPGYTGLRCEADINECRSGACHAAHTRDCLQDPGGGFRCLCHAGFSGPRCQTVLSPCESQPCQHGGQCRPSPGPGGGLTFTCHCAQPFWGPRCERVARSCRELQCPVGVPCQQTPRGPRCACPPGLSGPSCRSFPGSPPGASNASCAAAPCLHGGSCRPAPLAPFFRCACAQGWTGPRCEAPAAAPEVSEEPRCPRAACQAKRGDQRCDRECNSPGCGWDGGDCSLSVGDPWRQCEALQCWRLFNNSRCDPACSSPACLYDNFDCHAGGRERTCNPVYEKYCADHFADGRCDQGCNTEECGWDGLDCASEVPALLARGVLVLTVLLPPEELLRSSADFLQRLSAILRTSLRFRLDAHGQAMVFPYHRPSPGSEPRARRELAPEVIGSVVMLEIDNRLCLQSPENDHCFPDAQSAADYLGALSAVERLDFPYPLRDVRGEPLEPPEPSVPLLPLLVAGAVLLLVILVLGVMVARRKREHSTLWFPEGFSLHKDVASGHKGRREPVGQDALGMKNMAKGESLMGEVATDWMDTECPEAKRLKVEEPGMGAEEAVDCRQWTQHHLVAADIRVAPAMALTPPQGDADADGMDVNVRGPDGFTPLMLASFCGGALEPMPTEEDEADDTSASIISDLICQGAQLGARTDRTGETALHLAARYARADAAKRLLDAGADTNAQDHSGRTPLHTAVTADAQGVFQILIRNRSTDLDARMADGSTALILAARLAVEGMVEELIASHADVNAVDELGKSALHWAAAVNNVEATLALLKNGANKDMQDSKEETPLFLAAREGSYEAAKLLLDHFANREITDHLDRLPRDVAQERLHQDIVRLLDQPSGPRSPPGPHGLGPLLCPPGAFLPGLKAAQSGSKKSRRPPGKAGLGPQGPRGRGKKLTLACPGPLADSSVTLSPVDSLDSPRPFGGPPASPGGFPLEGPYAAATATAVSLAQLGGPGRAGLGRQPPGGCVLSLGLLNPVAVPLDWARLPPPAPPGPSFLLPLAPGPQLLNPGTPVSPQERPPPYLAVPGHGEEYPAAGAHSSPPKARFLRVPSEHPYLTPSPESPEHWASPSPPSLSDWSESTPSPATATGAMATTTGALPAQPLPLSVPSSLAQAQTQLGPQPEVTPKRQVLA

Consider `C#CCCCON=C1C[C@@H](O)[C@@H](O)[C@@H]2[C@@H]3C(=O)N(CCC(=O)OCC)C(=O)[C@@H]3CC[C@@H]12`, for which the composite z-score in experiment [1] is 1.93; in experiment [2], 0.597; in experiment [3], -0.0505; in [4], -0.0007; in [5], -0.835; in [6], 0.107. Besides, the composite z-score in experiment [7] was -0.307; in experiment [9], 0.63; in [10], -0.12; in experiment [11] it was -0.683; in [15], 0.654; in experiment [17], 0.706. Besides, the composite z-score was -1.1 in experiment [18], -1.01 in experiment [19] and -0.152 in [20]. Moreover, the z-score in experiment [8] is 0.665 (inactive); in experiment [12], -0.969 (inactive); in experiment [13], 0.068 (inactive); in experiment [14], -0.664 (inactive); in [16], 0.827 (inactive).
Turning to `C[C@@H]1CCC2C(=O)N(Cc3ccccc3)C[C@@H](O)CN2[C@H]1c1ccc(Br)cc1` (stereo not given in full), the composite z-score was -0.364 in experiment [1]; 0.381 in [2]; -0.145 in experiment [3]; 0.84 in experiment [4]; -0.05 in [5]; 0.0596 in experiment [6]. Further, the composite z-score was 0.963 in [7]; -0.0584 in [9]; -0.0618 in experiment [10]; 1.39 in experiment [11]; 1.5 in [15]; -0.23 in experiment [17]. For the same compound, the composite z-score was 0.542 in experiment [18], 0.158 in [19] and -0.115 in experiment [20]. Also, the z-score in [8] is -0.765 (inactive); in experiment [12] it was -1.91 (inactive); in experiment [13] it was -3.75 (inactive); in experiment [14] it was -0.26 (inactive); in experiment [16], 0.369 (inactive).
Turning to `O=C1[C@H]2[C@H]3[C@H](O)[C@H](O)CC(=NOC[C@@H](O)COCc4ccco4)[C@H]3CC[C@H]2C(=O)N1C1CCCCC1`, the composite z-score is -0.749 in [1]; 2.19 in experiment [2]; -0.254 in experiment [3]; -0.39 in [4]; -0.24 in experiment [5]; -0.394 in experiment [6]. The composite z-score in experiment [7] is 0.403; in experiment [9], 0.101; in [10] it was -0.156; in experiment [11], 1.1; in [15], -0.522; in [17] it was -0.0841. Moreover, the composite z-score in [18] is 1.19; in experiment [19] it was 0.214; in [20], -0.0141. Moreover, the z-score in [8] is -0.784 (inactive); in [12], 0.432 (inactive); in experiment [13], -0.299 (inactive); in [14], 0.356 (inactive); in [16], -0.263 (inactive).
As to `CC(CCC(=O)OC[C@H]1O[C@H](C#Cc2ccccc2)C=C[C@@H]1Oc1ccc(C)cc1)=NOC[C@@H](O)COCc1ccco1`, the composite z-score is 0.348 in experiment [1]; -2.21 in [2]; 0.0388 in experiment [3]; -3.02 in [4]; -2.5 in experiment [5]; -0.837 in experiment [6]. Further, the composite z-score was -0.295 in experiment [7]; -1.94 in experiment [9]; -0.389 in experiment [10]; -0.25 in experiment [11]; -0.486 in experiment [15]; -0.356 in experiment [17]. In addition, the composite z-score in experiment [18] was -3.08; in experiment [19] it was -1.76; in [20] it was -0.428. Moreover, the z-score in [8] is -0.948 (inactive); in experiment [12], 0.594 (inactive); in experiment [13], 0.134 (inactive); in [14], 0.108 (inactive); in [16], 0.147 (inactive).
Regarding `CC(C)=NOCc1ccc(-c2cc(-c3ccccc3)no2)cc1`, the composite z-score in [1] is -0.474; in experiment [2], -0.191; in experiment [3], -0.0788; in experiment [4], 0.241; in experiment [5], 0.29; in [6], -0.225. Also, the composite z-score in experiment [7] was 0.123; in [9], 0.0003; in experiment [10], -0.0296; in experiment [11], -1.06; in [15] it was 0.108; in [17], -0.252. The figures for the composite z-score in experiment [18], in experiment [19] and in [20] were 0.429, 0.152 and -0.163, respectively. Besides, the z-score in [8] is -0.172 (inactive); in [12] it was 0.237 (inactive); in experiment [13], 0.256 (inactive); in [14], 0.213 (inactive); in [16] it was 0.383 (inactive).
